Potency data for 14 compounds are collected here from PubChem BioAssay (NCATS).

Results filed as inconclusive are left out. Calls of active or inactive are those of the source. The call rests on the fitted dose curve; in most records, active means well fitted cell-killing curve with a large enough effect; inconclusive means small, poorly fitted or top-dose-only effect, or effect the other way; inactive means no such curve, though single readings can be large or run the other way.
Potency means the concentration at half of the fitted maximal effect.

The nature of one test: Quantitative High-Throughput drug screen in 47 multiple myeloma cell lines against the NCATS MIPE library collection: FR4_PLB cell viability assay (AID 1918924; further: nearly all actives have a fitted effect of over 35% in size). As to conditions: FR4_PLB myeloma cells viability, CellTiter-Glo ATP, 48 h; series mostly up to 45.8 µM. A digest of the protocol:
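Approved and investigational drugs from MIPE 4.0 were added by pin tool to 500 cells per well. After 48 hours at 37C, ATP-based CellTiter-Glo luminescence indicated remaining viability.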
(In general: In ATP-based viability assays light output follows the ATP content of the culture.)
As to `Cn1cc(CNCC2CCN(c3ncc(C(=O)NO)cn3)CC2)c2ccccc21`, the Potency is 0.0264 µM (active).
For the compound `C[C@]12CCC(=O)C=C1[C@@H]1CC1[C@H]1[C@H]3[C@@H]4C[C@H]4[C@@]4(CCC(=O)O4)[C@@]3(C)CC[C@H]12` (some centres undefined), the Potency result is “inactive”.
In the case of `O=c1[nH]c(=O)n([C@H]2C[C@@H](O)[C@@H](CO)O2)cc1F`, the Potency was 13.2 µM (active).
Still for that read-out and setting: for `COc1ccc(Nc2cc(-c3cnc(N)nc3)nc(N3CCOCC3)n2)cn1` the value was 4.18 µM (active); for `COc1ccc(C[C@@H](C)[C@@H](C)Cc2ccc(OC)c(OC)c2)cc1OC`, 0.118 µM (active).
Still for that read-out and setting: for `Cc1cc(-c2nnc3n2CCCCC3)c(C)n1-c1ccccc1` the value was “inactive”.

The next test in a line: Quantitative High-Throughput drug screen in 47 multiple myeloma cell lines against the NCATS MIPE library collection: Delta47_JCRB cell viability assay (AID 1918925; further: nearly all actives have a fitted effect of over 45% in size). As to conditions: Delta47 myeloma viability, CellTiter-Glo ATP, 48 h; series mostly up to 45.8 µM. An outline of the steps: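 Steps: seed 500 cells per well; pin-transfer MIPE 4.0 library; incubate 48 h at 37C, 5% CO2, humidified; add CellTiter-Glo, 5 min room temperature; read luminescence.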
As for `CCOc1cc2ncc(C#N)c(Nc3ccc(OCc4ccccn4)c(Cl)c3)c2cc1NC(=O)C=CCN(C)C`, the Potency was 0.59 µM (active).
Consider `Nc1nc(=O)n([C@H]2CSC(CO)O2)cc1F` (some centres undefined), for which the Potency result was “inactive”.
On the same count and under the same terms, for `NC(=O)N1CCC(CC(=O)N2CCC([C@H]3c4ncc(Br)cc4CCc4cc(Cl)cc(Br)c43)CC2)CC1` the value was 8.33 µM (active); for `COc1cc2c(cc1O)CCC1C2CC[C@@]2(C)C1CC[C@@H]2O` (some centres undefined), 2.64 µM (active).
Turning to `C#Cc1cccc(Nc2ncnc3cc(OCCOC)c(OCCO)cc23)c1`, the Potency is 1.05 µM (active).
Consider `CCn1c(=O)c2c(nc(C=Cc3ccc(OC)c(OC)c3)n2C)n(CC)c1=O`, for which the Potency result was “inactive”.
The same measure, in the same setting: in the case of `CCCNS(=O)(=O)Nc1ncnc(OCCOc2ncc(Br)cn2)c1-c1ccc(Br)cc1` it was 2.64 µM (active); in that of `C=CCNC1=C2C[C@@H](C)C[C@H](OC)[C@@H](O)[C@@H](C)C=C(C)[C@H](OC(N)=O)[C@@H](OC)C=CC=C(C)C(=O)NC(=CC1=O)C2=O`, 1.05 µM (active).
